# HTT aggregate – qHTS Multiplex Assay to Identify Dual Action Probes in a Cell Model of Huntington: Aggregate Formation (GFP). PC12 HttQ103-GFP aggregates, Acumen cytometry, 40 h. Potency, µM (titrated, usually from 46.1 µM), without a hit: at the highest dose activity change, negative = inhibition, hits mostly inhibitors. 1.1% of 220,000 active. AID 1688, 2009; also: % is scaled to controls: 0 for no effect and ±100 for the full control effect; nearly all actives have a fitted effect of over 60% in size
#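 Aggregate formation scored by laser-scanning cytometer (488 excitation, 500–530 emission) in lysed PC12 cells expressing Q103-GFP after 100 nM tebufenozide induction; library tested in dose series, with ATPLite reagent added in the multiplex.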
# ERK EGF block – qHTS Assay for Inhibitors of the ERK Signaling Pathway using a Homogeneous Screening Assay; Stimulation with EGF; AID 1454, 2008; 0.41% of 130,000 active; Potency, µM (doses to about 11.5 µM), for the others: top-dose activity change, negative = inhibition, actives largely listed as inhibitors; HEK293-V1b, EGF-stimulated phospho-ERK AlphaScreen;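 also: plate controls were stimulated vehicle wells for no effect and unstimulated vehicle basal for full effect; nearly all actives have a fitted effect of over 55% in size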
#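 Compounds are titrated over HEK293-V1b cells kept overnight in 1% FBS. After 30 min at 37C, EGF (25 nM final) triggers ERK phosphorylation for 5 min, measured by AlphaScreen in lysates.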
# HTT cytoprotect – qHTS Multiplex Assay to Identify Dual Action Probes in a Cell Model of Huntington: Cytoprotection (ATP); Potency, µM (series often up to 56.4 µM), without a hit: cytoprotection (ATP increase), actives largely listed as activators; 0.14% of 230,000 active; PC12 HTT-Q103 induced, cytoprotection, ATP luminescence, 40 h; also: % of control where 0% means no effect; nearly all actives have a fitted effect of over 45% in size
#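 Cells were plated at 1500 per well in phenol red-free DMEM with 5% equine and 5% calf serum. Tebufenozide (100 nM final) and compounds were added, then ATPlite reagent, and luminescence was read.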
# * hit, by the source's call; ? = inconclusive; nt = no result given; ! = not confirmed by another sample; [ ] = remark or other dose. The list is not random: actives were taken first. Their share in the collection is about 1.4%. Calls follow the shape of the dose curve; as a rule, active = well fitted curve in the direction sought with a large enough effect; inconclusive = small, poorly fitted or top-dose-only effect, or another doubt; inactive = no such curve, though single readings can be large; an effect the other way counts as inactive or inconclusive. Potency is read from the fitted curve at half-maximal effect.
SMILES,HTT aggregate,ERK EGF block,HTT cytoprotect
CCc1cccc(C)c1NC(=S)NCC1CCN(c2ccc(OC)cc2)C1 (configuration not stated),-11%,10µM*,5%[10 µM]
CC(/C=N/n1c(-c2ccc(Cl)cc2)n[nH]c1=S)=C\c1ccco1,3%[9.22 µM],nt,3%[10 µM]
CO[C@H]1COC(=O)[C@@H](C)COC(=O)[C@@H](COCc2ccccc2)NC(=O)C/C=C\[C@H]1C,nt,nt,-4%[10 µM]
C[C@@H](c1ccccc1)N1C(=O)[C@H]2[C@H]3[C@H](O)[C@H](O)C/C(=N/OCc4ccccc4)[C@@H]3CC[C@@H]2C1=O,nt,nt,-3%[10 µM]
O=C(NNC(=O)c1cc2cc(Br)ccc2oc1=O)c1ccc(O)cc1O,35µM*,-2%,?
O=C(O)c1ccncc1.O=C(O)c1ccncc1.[Cl][Pt]([Cl])([Cl])[Cl],nt,nt,-12%[10 µM]
Cc1ccc(N/C(N)=N/c2nc3c(c(=O)[nH]2)CCCC3)c(C)c1,8%,nt,13%
COc1ccc(/C=N/NC(=O)c2ccc(Br)cc2)c(OC)c1,-12%,3%,-27%
CCN1CCN(c2ncnc3c2cnn3-c2ccccc2)CC1,-10%,nt,3%
Cc1nc2c(-c3ccccc3)c[nH]n2c(=O)c1Cc1ccccc1,7.1µM*,?,-150%
CCn1c(=S)[nH]c2scc(-c3cccs3)c2c1=O,?,-6%,-10%[10 µM]
O[C@@H]1[C@@H]2c3cc4c(cc3CN3CCC(=C[C@@H]1O)[C@H]23)OCO4,nt,3%[25.7 µM],-55%[40.3 µM]
COC(=O)N1CC=CC1(C)C(=O)NCC1CC1 (configuration not stated),nt,6%,13µM*
Cn1c(N)c(C(=O)COC(=O)c2cc(-c3ccco3)nc3ccccc23)c(=O)n(Cc2ccccc2)c1=O,32%,10%,10µM*
Cc1cccc2cc(CNC3CCCC3)c(Cl)nc12,3%[9.22 µM],10%,-3%[10 µM]
N#CC1=C(SCC(=O)NC23CC4CC(CC(C4)C2)C3)NC(=O)C(C#N)C12CCCCC2 (configuration not stated),3.5µM*,21%,14%[10 µM]
COc1cccc(/C=N/n2c(C)nc3ccccc32)c1OC,13µM*,nt,-31%[10 µM]
CN(Cc1ccccc1)Cc1nc2c(c(=O)n(C)c(=O)n2C)n1CCc1ccccc1,nt,nt,-7%[0.074 µM]
COc1ccc2c(c1)C(=O)[C@@H](OC(=O)Nc1ccc(C)c(Br)c1)[C@H](c1ccc(OC)c(Br)c1)O2,nt,3%,11%
Cc1cccc2cc(-c3ccccc3)c(-c3ccccc3)c[n+]12,18µM*,-10%,nt
O=[N+]([O-])c1ccc(/C=N/n2cnc3ccccc32)s1,16µM*,9%,nt
COCCNS(=O)(=O)c1ccc(OCC(=O)OC)c(Cl)c1,3.2µM*,nt,-31%[0.074 µM]
CCn1ncc(NC(=O)Nc2cccc(C(F)(F)F)c2)c1C(N)=O,-20%,nt,8%[0.074 µM]
CCCCn1c(CN2CCN(c3cccc(Cl)c3)CC2)nc2c1c(=O)n(C)c(=O)n2C,-14%,nt,-5%[0.074 µM]
CC1CCN(c2ncnc3c2cnn3Cc2ccc(Cl)cc2)CC1,?,nt,-49%
SMILES,HTT aggregate,ERK EGF block,HTT cytoprotect
CCOC(=O)c1cnn(-c2ccccc2)c1NC(=O)CCl,7%,1%,9%[10 µM]
Cc1c(C(=O)Nc2ccccc2)oc2c1C(=O)CC(C)(C)C2,10µM*,nt,6%
NS(=O)(=O)c1cc(Br)c(N=Nc2ccc(O)c3ncccc23)c(Br)c1,nt,nt,1%[10 µM]
COc1ccccc1NC(=O)N1CCN(c2cccc(C(F)(F)F)c2)CC1,7%,nt,4%
COc1ccccc1-c1cn[nH]c1-c1ccc(OCc2ccccc2)cc1O,23%[9.22 µM],-10%[57.5 µM],21%[10 µM]
CN(CC(=O)NCc1ccccc1)S(=O)(=O)c1cnc[nH]1,0.63µM*,nt,nt
Cc1nc(NCc2ccco2)c(C#N)c2c1COC(C)(C)C2,3%,5%[57.5 µM],-14%
O=C(COC(=O)CCSc1ccc(Cl)cc1)NCCc1ccccc1,?,nt,10%[10 µM]
NC(CS)C(=O)O (configuration not stated),26%,nt,-3%
Cc1ccc(NC(=O)Cc2nn(C)c(=O)c3ccccc23)cc1F,3.5µM*,nt,-27%
O=C(Cc1cccs1)NC1C(=O)N2C(C(=O)[O-])=C(C[n+]3ccccc3)CSC12 (configuration not stated),-10%,21%,-11%

# Screening data (PubChem BioAssay)
